The text below walks through data of paper PMC11062922 (Nature Chemical Biology, 2023).

Where two headings read alike, the source gives them in different places.

One experiment concerns CDK7. Also on record: species or system human, MV4-11 + K-562 + COLO205 + SK-N-BE2 + OVCAR-8. As to conditions: read-out: apparent Kd; compound concentrations: 100 nM and 1000 nM (sheet 'Samples'), CATDS: 4.9338137384748702E-2; n = 1.
The test system of another experiment is ERCC2. Also on record: species or system human, MV4-11 + K-562 + COLO205 + SK-N-BE2 + OVCAR-8. The note with it: read-out: apparent Kd; compound concentrations: 100 nM and 1000 nM (sheet 'Samples'), CATDS: 5.1368063894958502E-2; n = 1.
Another experiment has as its system FER. Also on record: species or system human, MV4-11 + K-562 + COLO205 + SK-N-BE2 + OVCAR-8. As to conditions: read-out: apparent Kd; compound concentrations: 100 nM and 1000 nM (sheet 'Samples'), CATDS: 5.6215291988472402E-2; n = 1.
In a further experiment the test system is GAK. Also on record: species or system human, MV4-11 + K-562 + COLO205 + SK-N-BE2 + OVCAR-8. The note with it: read-out: apparent Kd; compound concentrations: 100 nM and 1000 nM (sheet 'Samples'), CATDS: 4.9289180471638903E-2; n = 1.
A further experiment concerns MAPK10. Also on record: species or system human, MV4-11 + K-562 + COLO205 + SK-N-BE2 + OVCAR-8. The note with it: read-out: apparent Kd; compound concentrations: 100 nM and 1000 nM (sheet 'Samples'), CATDS: 5.8204150926545503E-2; n = 1.
The test system of the next experiment is MAPK14. Also on record: species or system human, MV4-11 + K-562 + COLO205 + SK-N-BE2 + OVCAR-8. The note with it: read-out: apparent Kd, compound concentrations: 100 nM and 1000 nM (sheet 'Samples'), n = 1.
The test system of a further experiment is MAPK9. Also on record: species or system human, MV4-11 + K-562 + COLO205 + SK-N-BE2 + OVCAR-8. The note with it: read-out: apparent Kd; compound concentrations: 100 nM and 1000 nM (sheet 'Samples'), CATDS: 5.1291573819888199E-2; n = 1.
Another experiment deals with MAPKAPK2. Also on record: species or system human, MV4-11 + K-562 + COLO205 + SK-N-BE2 + OVCAR-8. The note with it: read-out: apparent Kd, compound concentrations: 100 nM and 1000 nM (sheet 'Samples'), n = 1.
For the next experiment, the system named is NLK. Also on record: species or system human, MV4-11 + K-562 + COLO205 + SK-N-BE2 + OVCAR-8. As to conditions: read-out: apparent Kd; compound concentrations: 100 nM and 1000 nM (sheet 'Samples'), CATDS: 0.64871625608349803; n = 1.
The next experiment has as its system PAK4. Also on record: species or system human, MV4-11 + K-562 + COLO205 + SK-N-BE2 + OVCAR-8. As to conditions: read-out: apparent Kd; compound concentrations: 100 nM and 1000 nM (sheet 'Samples'), CATDS: 5.1367607354333399E-2; n = 1.
A further experiment concerns PIP4K2C. Also on record: species or system human, MV4-11 + K-562 + COLO205 + SK-N-BE2 + OVCAR-8. The note with it: read-out: apparent Kd; compound concentrations: 100 nM and 1000 nM (sheet 'Samples'), CATDS: 6.1444231758823603E-2; n = 1.
Another experiment deals with PTK2B. Also on record: species or system human, MV4-11 + K-562 + COLO205 + SK-N-BE2 + OVCAR-8. The note with it: read-out: apparent Kd; compound concentrations: 100 nM and 1000 nM (sheet 'Samples'), CATDS: 5.2093058874082297E-2; n = 1.
The next experiment concerns the target Q6ZSR9 (human, UniProt Q6ZSR9). Also on record: species or system MV4-11 + K-562 + COLO205 + SK-N-BE2 + OVCAR-8. As to conditions: read-out: apparent Kd; compound concentrations: 100 nM and 1000 nM (sheet 'Samples'), CATDS: 4.2380052385305601E-2; n = 1.
In the next experiment the test system is SIK2. Also on record: species or system human, MV4-11 + K-562 + COLO205 + SK-N-BE2 + OVCAR-8. As to conditions: read-out: apparent Kd; compound concentrations: 100 nM and 1000 nM (sheet 'Samples'), CATDS: 4.6797026760186898E-2; n = 1.
In a further experiment the test system is STK3. Also on record: species or system human, MV4-11 + K-562 + COLO205 + SK-N-BE2 + OVCAR-8. The note with it: read-out: apparent Kd; compound concentrations: 100 nM and 1000 nM (sheet 'Samples'), CATDS: 4.17809647402431E-2; n = 1.
The next experiment concerns STK4. Also on record: species or system human, MV4-11 + K-562 + COLO205 + SK-N-BE2 + OVCAR-8. As to conditions: read-out: apparent Kd; compound concentrations: 100 nM and 1000 nM (sheet 'Samples'), CATDS: 4.6786088352923701E-2; n = 1.
Another experiment concerns TNK1. Also on record: species or system human, MV4-11 + K-562 + COLO205 + SK-N-BE2 + OVCAR-8. The note with it: read-out: apparent Kd; compound concentrations: 100 nM and 1000 nM (sheet 'Samples'), CATDS: 5.4278066670988299E-2; n = 1.
The subject of another experiment is TNK2. Also on record: species or system human, MV4-11 + K-562 + COLO205 + SK-N-BE2 + OVCAR-8. The note with it: read-out: apparent Kd; compound concentrations: 100 nM and 1000 nM (sheet 'Samples'), CATDS: 7.0528629271619694E-2; n = 1.
In a further experiment the test system is CIT. Also on record: species or system human, MV4-11 + K-562 + COLO205 + SK-N-BE2 + OVCAR-8. The note with it: read-out: apparent Kd; compound concentrations: 100 nM and 1000 nM (sheet 'Samples'), CATDS: 0.16560503181349201; n = 1.
A further experiment concerns CSNK1A1. Also on record: species or system human, MV4-11 + K-562 + COLO205 + SK-N-BE2 + OVCAR-8. The note with it: read-out: apparent Kd; compound concentrations: 100 nM and 1000 nM (sheet 'Samples'), CATDS: 0.105298123149642; n = 1.
The subject of a further experiment is CSNK1D. Also on record: species or system human, MV4-11 + K-562 + COLO205 + SK-N-BE2 + OVCAR-8. As to conditions: read-out: apparent Kd; compound concentrations: 100 nM and 1000 nM (sheet 'Samples'), CATDS: 0.38029539442901; n = 1.
Another experiment relates to CSNK1E. Also on record: species or system human, MV4-11 + K-562 + COLO205 + SK-N-BE2 + OVCAR-8. As to conditions: read-out: apparent Kd; compound concentrations: 100 nM and 1000 nM (sheet 'Samples'), CATDS: 0.17601881181755799; n = 1.
Another experiment relates to PKN3. Also on record: species or system human, MV4-11 + K-562 + COLO205 + SK-N-BE2 + OVCAR-8. The note with it: read-out: apparent Kd; compound concentrations: 100 nM and 1000 nM (sheet 'Samples'), CATDS: 0.10775551436498899; n = 1.

Sequence of Q6ZSR9 (Q6ZSR9 whole entry, looked up): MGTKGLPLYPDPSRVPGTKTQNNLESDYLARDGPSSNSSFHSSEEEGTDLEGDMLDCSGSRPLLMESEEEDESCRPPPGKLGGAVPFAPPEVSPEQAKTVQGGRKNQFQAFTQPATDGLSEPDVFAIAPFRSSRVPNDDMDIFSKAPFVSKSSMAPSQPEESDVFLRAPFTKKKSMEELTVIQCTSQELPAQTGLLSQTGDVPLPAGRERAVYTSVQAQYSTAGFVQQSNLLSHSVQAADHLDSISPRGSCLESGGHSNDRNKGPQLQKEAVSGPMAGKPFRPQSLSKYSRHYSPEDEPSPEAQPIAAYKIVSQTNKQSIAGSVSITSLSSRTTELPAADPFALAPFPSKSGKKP

`Cl.Cn1c(=O)c(Oc2cccc(F)c2)cc2cnc(NC3CCOCC3)nc21` [RO3304774-001]: the potency estimated from few doses in the experiment with CDK7 is 1360 nM; in the experiment with ERCC2, 1240 nM; with FER it was 1010 nM; with GAK, 1370 nM; with MAPK10 it was 939 nM; in the experiment on MAPK14 (CATDS: 6.3546758887955801E-2), 786 nM. Also, the potency estimated from few doses was 1240 nM in the experiment with MAPK9; 665 nM in the experiment with MAPKAPK2 (CATDS: 6.9359248510779001E-2); 17.9 nM in the experiment with NLK; 1240 nM in the experiment on PAK4; 840 nM in the experiment on PIP4K2C; 1200 nM with PTK2B. The potency estimated from few doses in the experiment with Q6ZSR9 was 2060 nM; in the experiment on SIK2, 1560 nM; in the experiment on STK3, 2160 nM; with STK4 it was 1560 nM; in the experiment with TNK1, 1090 nM; in the experiment on TNK2, 645 nM.

As to `Cc1ccn2nc(-c3ccc(F)cc3)c(-c3ccncc3)c2c1.Cl` [GW457859A], the potency estimated from few doses in the experiment with CIT was 653 nM; in the experiment with CSNK1A1, 2070 nM; with CSNK1D, 165 nM; in the experiment with CSNK1E, 578 nM; in the experiment with MAPK14 (CATDS: 0.12679025336255401), 1200 nM; in the experiment on MAPKAPK2 (CATDS: 0.125209165131694), 1240 nM. For the same compound, the potency estimated from few doses with PKN3 is 1920 nM.
